IDH1 R132H inh = human IDH1 R132H inhibition; O75874; IDH1-R132H enzyme, NADPH consumption, diaphorase/resazurin fluorescence; Potency, µM (series often up to 76.6 µM), most hits filed as inhibitors; hit rate 0.093% among 390,000; AID 602179; note: nearly all actives have a fitted effect of over 65% in size
Target sequence (O75874 whole entry R132H, stated change not applied): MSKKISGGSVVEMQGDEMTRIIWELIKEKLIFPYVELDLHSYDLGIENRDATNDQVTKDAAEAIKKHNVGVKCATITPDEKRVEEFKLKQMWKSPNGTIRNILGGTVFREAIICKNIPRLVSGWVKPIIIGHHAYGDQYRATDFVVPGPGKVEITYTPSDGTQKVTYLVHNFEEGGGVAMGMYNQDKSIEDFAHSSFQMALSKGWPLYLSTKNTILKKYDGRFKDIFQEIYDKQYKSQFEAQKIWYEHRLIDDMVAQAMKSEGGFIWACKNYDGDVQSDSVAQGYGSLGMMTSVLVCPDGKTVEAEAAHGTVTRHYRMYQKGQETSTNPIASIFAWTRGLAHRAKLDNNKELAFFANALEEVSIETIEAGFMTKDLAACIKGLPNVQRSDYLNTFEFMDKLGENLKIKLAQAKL
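IDH1-R132H (0.5 ug/mL dispensed) in pH 7.5 Tris buffer was preincubated 30 min with compound, then given a substrate mix of 0.016 mM NADPH and 2 mM alpha-KG for 80 min at room temperature; remaining NADPH was read by diaphorase/resazurin fluorescence.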
TGFb SMAD3 inh = blocks TGF-b signaling; HepG2 CAGA-GFP TGF-b/SMAD3 reporter, GFP fluorescence, 18 h; TGF-beta stimulated, 500 pg/mL final; Potency, µM (highest dose often 46.1 µM), usual class: inhibitors; hit rate 1.2% among 410,000; AID 588855; note: nearly all actives have a fitted effect of over 65% in size
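Smad-responsive CAGA-GFP expression was quantified in HEPG2 cells exposed to compounds and 500 pg/mL final TGF-beta for 18 h at 37 degrees C; unstimulated wells defined full inhibition.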
LDHA inh = blocks human lactate dehydrogenase A | activity change, % (values are at about 110 or 230 µM) | purified LDHA, NADH/diaphorase-resazurin fluorescence; stronger effect = lower value | P00338 | hit rate 0.15% among 480,000 | AID 1347041; in the data active = activity change below about -30%; inconclusive = mostly about -25% to -30%
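Human LDH5 at 2 nM final in Tris HCl pH 7.4 with 0.06 mM NADH and 0.2 mM pyruvate, reacted 5 minutes at room temperature. Remaining NADH coupled via diaphorase/resazurin; resorufin fluorescence read at 0 and 20 minutes, normalized to enzyme-free and DMSO wells.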
ATXN2 expr inh = inhibitors of ATXN2 expression | HEK-293 ATXN2-luciferase reporter, luminescence, 24 h | Potency, µM (series often up to 57 µM), usual class: inhibitors | hit rate 0.72% among 360,000 | AID 1745845; note: nearly all actives have a fitted effect of over 55% in size
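qHTS (up to 57 uM final) was run with 24 h compound exposure of reporter cells at 37 °C. Each well was multiplexed: SteadyGlo luminescence measured ATXN2-luciferase expression after a fluorogenic Gly-Phe-AFC viability readout (25 uM final).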
HepG2 viability = HepG2 cytotoxicity, counter-screen for TGF-b inhibitors. HepG2 CAGA-GFP viability, ATP luminescence, 18 h. Potency, µM (doses to about 46.1 µM), most hits filed as cytotoxic. hit rate 0.76% among 410,000. AID 588856
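HepG2 CAGA-GFP cells (1000/well, DMEM with 1% FBS) received compound, then TGF-beta at 500 pg/mL final, and were incubated 18 hours at 37 degrees C. Viability was read by CellTiter-Glo luminescence. Media-only wells were set as complete cell-killing and DMSO as no toxicity.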
S2 tox = reduces viability in counter-screen for ATXN expression inhibitors | S2 cells (HEK-293 line with an ATXN2-luciferase reporter) viability, CellTiter-Fluor protease fluorescence, 24 h | Potency, µM (highest dose often 56.7 µM), hits mostly cytotoxic | hit rate 0.49% among 400,000; note: nearly all actives have a fitted effect of over 40% in size
Hits are given with their value; [ ] = dose if it differs, or a comment. Sampled rows, rich in hits. Any-hit rate of the full collection: about 2.2%. Unless noted, calls come from the whole dose curve; as a rule, active = well fitted curve in the direction sought with a large enough effect; inconclusive = small, poorly fitted or top-dose-only effect, or another doubt; inactive = no such curve, though single readings can be large; an effect the other way counts as inactive or inconclusive.

Screening CCOc1cc2ncc(C#N)c(Nc3ccc(F)c(Cl)c3)c2cc1NC(=O)C=CCN(C)C returned ATXN2 expr inh 21.7µM.
`COc1ccc(-c2nn(-c3ccccc3)cc2/C=N/Nc2ccc3ccccc3n2)cc1OC` gave IDH1 R132H inh inactive, TGFb SMAD3 inh inconclusive, LDHA inh inactive, ATXN2 expr inh inactive and HepG2 viability 4.47µM.
For COc1cccc(-c2nc(-c3ccc(F)cc3)cs2)c1 the results were LDHA inh inactive.
Screening CCC(=O)c1cn(CC(=O)Nc2c(C)cccc2C)c2ccccc12 returned IDH1 R132H inh inactive, TGFb SMAD3 inh inactive, LDHA inh inactive, ATXN2 expr inh inactive, HepG2 viability inactive and S2 tox inactive.
`CC1=CC(C)(C)Nc2ccc(OC(=O)CN3C(=O)CCC3=O)cc21` gave IDH1 R132H inh inactive, TGFb SMAD3 inh inactive, LDHA inh inactive, ATXN2 expr inh inconclusive, HepG2 viability 15.8µM and S2 tox inactive.
CC(C)C(Cl)=NOC(=O)Nc1ccc(F)cc1 was read as IDH1 R132H inh inactive, TGFb SMAD3 inh inactive, LDHA inh inactive, ATXN2 expr inh inconclusive, HepG2 viability 20µM and S2 tox 21.2µM.
`CCC(=O)Nc1cccc(C(=O)/C=C/c2ccc(F)cc2)c1` gave IDH1 R132H inh inactive, TGFb SMAD3 inh 20µM, LDHA inh inactive, ATXN2 expr inh inconclusive, HepG2 viability 14µM and S2 tox inconclusive.
Screening CN(C1=C(NC(=O)c2ccccc2)C(=O)c2ccccc2C1=O)C1CCS(=O)(=O)C1 (centres undefined) returned IDH1 R132H inh inactive, TGFb SMAD3 inh 18µM, LDHA inh inactive, ATXN2 expr inh inconclusive, HepG2 viability 18µM and S2 tox 32µM.
CCc1oc(C(=O)OC)cc1CSC(=N)N was read as IDH1 R132H inh inactive, TGFb SMAD3 inh inactive, LDHA inh inactive, ATXN2 expr inh inactive, HepG2 viability 16µM and S2 tox inactive.
For C=C(C)COc1ccc(-c2[nH]ncc2-c2ccccc2OC)c(O)c1 the results were IDH1 R132H inh inactive, TGFb SMAD3 inh inconclusive, LDHA inh inactive, ATXN2 expr inh inconclusive, HepG2 viability 18µM and S2 tox inconclusive.
`COc1ccccc1NC(=O)Cn1cc(C(=O)C2CC2)c2ccccc21` gave IDH1 R132H inh inactive, TGFb SMAD3 inh inactive, LDHA inh inactive, ATXN2 expr inh inactive, HepG2 viability inactive and S2 tox inactive.
`O=C(COc1ccc([N+](=O)[O-])cc1)Nc1ccc2oc(-c3ccccc3Br)nc2c1` gave LDHA inh inactive.
For COc1cc(-c2cnc3c(NC(C)=O)cc(-c4ccc(N5CCN(C)CC5)cc4)cn23)cc(OC)c1OC the results were TGFb SMAD3 inh inactive, LDHA inh inactive, ATXN2 expr inh 14µM and HepG2 viability inactive.
`COC(=O)c1cnn(-c2nc(OC)cc(OC)n2)c1C` gave IDH1 R132H inh inactive, TGFb SMAD3 inh inactive, LDHA inh inactive, ATXN2 expr inh inactive, HepG2 viability inactive and S2 tox inactive.
Screening CC(C(=O)N1CCN(Cc2ccccc2)CC1)c1ccc([N+](=O)[O-])cc1 (centres undefined) returned IDH1 R132H inh inactive, TGFb SMAD3 inh inactive, LDHA inh inactive, ATXN2 expr inh inactive, HepG2 viability inactive and S2 tox inactive.
`Fc1ccccc1C1c2cccn2CCN1C(=S)Nc1cccc(Br)c1` (centres undefined) gave IDH1 R132H inh inactive, TGFb SMAD3 inh inactive, LDHA inh inactive, HepG2 viability inactive and S2 tox inactive.
CCCOc1ccc(C(=O)C(CCC(CNC(C)(C)C)C(=O)c2ccc(OCCC)cc2)CNC(C)(C)C)cc1 (centres undefined) was read as LDHA inh inactive.
`CSc1ccccc1C(=O)Nc1ccc(C)cc1C` gave IDH1 R132H inh inactive, TGFb SMAD3 inh inactive, LDHA inh inactive, ATXN2 expr inh inactive[11.3 µM], HepG2 viability inactive and S2 tox inactive.
`CN(C)S(=O)(=O)c1ccc(S(=O)(=O)Nc2ccc3c(c2)oc2ccccc23)cc1` gave IDH1 R132H inh inactive, TGFb SMAD3 inh 11µM, LDHA inh inactive, ATXN2 expr inh inactive, HepG2 viability inactive and S2 tox inactive.
Cn1nc(C(=O)NCc2ccc(Cl)cc2)c2c1-c1ccccc1S(=O)(=O)C2 was read as IDH1 R132H inh inactive, TGFb SMAD3 inh inconclusive, LDHA inh inactive, ATXN2 expr inh inactive, HepG2 viability inactive and S2 tox inactive.

High-throughput results: PubChem, National Center for Advancing Translational Sciences (NCATS)
